Laboratory results from the supplement of paper PMC9477273.

Each molecule was assayed on DRIVER-selected RNA biosensor (aptazyme) pool (assay: maximum fold change of ribozyme cleavage across biosensor pool versus no-compound control; higher = stronger biosensor response (ligand inhibits cleavage)). Conditions: 10 µM.
Method: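 CleaveSeq: a pool of resynthesized hammerhead-ribozyme RNA biosensors (sTRSV scaffold with randomized loops, 1,730 sequences) was T7-transcribed at 37 °C for 15-30 min with a single compound at 10 µM. Cleaved and uncleaved products were counted by NGS, and fold change of cleavage was computed against the DMSO-only condition. The value is the maximum fold change of cleavage over all biosensors in the pool. About 255 compounds were tested individually.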

SMILES | maximum fold change
Cc1cc(NC(=O)CSc2nc3ncccc3c(=O)n2CCc2ccccc2)[nH]n1 | 3.45
Cc1nn2c(-c3ccco3)nnc2c2ccccc12 | 8.73
O=C(NCc1ccco1)c1ccccc1Br | 2.5
CCOC(=O)c1cc(-c2ccc(C)cc2)n(CC(=O)NC(C)CC)c1C (stereo not given) | 2.38
CCOC(=O)c1cnc2c(C)c(Cl)ccc2c1NCCCN1CCOCC1 | 12.1
Cc1ccc(CNCc2c(C(=O)O)c(C)n(Cc3ccccc3C)c2C)o1 | 3.25
COc1ccc(CCNC(=O)c2nnc(Cc3ccc(Cl)cc3Cl)o2)cc1OC | 2.09
CC1CCN(c2ncnc3sc4c(c23)CCC(C)C4)CC1 (stereo not given) | 3.18
N/C(=N\OC(=O)N1CCOCC1)c1ccccn1 | 2.1
COC(=O)/C(C#N)=C/c1c(Oc2ccccc2Cl)nc2ccccn2c1=O | 3.58
Clc1ccc2nc3c4ccccc4cnn3c2c1 | 3.12
Cc1ccc(-c2noc(CCC(=O)N3CCN(Cc4ccccc4)CC3)n2)cc1 | 3.6
Cc1[nH]c2ccccc2c1/C=C1\C(=N)N2N=C(N3CCC(C)CC3)SC2=NC1=O | 3.17
Cc1ccc(CNC(=O)c2cc3c(=O)oc4ccccc4c3s2)o1 | 3.09
COc1cccc(/C=C(\C#N)c2nc3ccccc3[nH]2)c1O | 11.2
O=S(=O)(NCc1ccccn1)c1ccc(Br)cc1Br | 1.99
CCN1CCCC1CNC(=O)CS(=O)(=O)Cc1nc(-c2ccc(C)cc2)oc1C (stereo not given) | 2.2
CCOc1ccc2c(c1)[N+](C)=C(/C=C/c1ccc(C(=O)OC)cc1)C2(C)C | 2.67
O=C(c1cc(-c2ccccc2)n[nH]1)N1CCc2ccccc2C1 | 4.06
CCOc1cc(CNc2ncc(-c3ccc(Br)cc3)n2C)ccc1O | 2.06

SMILES | maximum fold change
CC(NC(=O)/C=C/c1ccccc1Cl)c1ccccc1 (stereo not given) | 2.1
COc1ccc(OC)c(/C=C2/N=C(c3cccc(Cl)c3Cl)OC2=O)c1 | 4.84
COCCNC(=O)C1c2ccccc2C(=O)N(CCOC)C1c1c[nH]c2ccccc12 (stereo not given) | 2.7
O=C(NC1CCN(Cc2ccccc2)CC1)c1cc2c(=O)oc3ccccc3c2s1 | 7.21
CCOC(=O)N1CCN(C(=O)C2=C(C)C(=O)OC23CCCCC3)CC1 | 4.06
Cc1ccc2nc(/C(C#N)=C\c3ccc[nH]3)[nH]c2c1 | 4.98
COc1cccc(-c2cc(C(=O)NC3CCCc4ccccc43)[nH]n2)c1 (stereo not given) | 1.96
CCOC(=O)C1=C(C)Nc2nc(-c3cccs3)nn2C1c1ccc(C#N)cc1 (stereo not given) | 1.85
COc1cc(OC)c(OC)cc1/C=C1N=C(c2ccco2)OC1=O | 2.19
N/C(=N\OC(=O)N1CCOCC1)c1cccnc1 | 3.37
CCOCCCNC(=O)c1cc(C)nn1-c1ccccc1 | 2.81
N#C/C(=Cc1c(Oc2ccccc2Cl)nc2n(c1=O)cccc2)/c1nc2c([nH]1)cccc2 | 7.4
Cc1ccc(-c2nc(CS(=O)(=O)CC(=O)NCCCN(C)Cc3ccccc3)c(C)o2)cc1 | 3.58
O=c1cc(-c2ccccc2)[nH]c2nc(C(F)(F)F)nn12 | 3.78
CCOC(=O)c1c(C)c(C(=O)N(CC)C2CCCCC2)c(C)n1C | 2.31
COc1cccc(/C=N/NC(=N)N)c1O | 5.16
O=C(c1cc(-c2ccccc2)n[nH]1)N1CCn2c1nc1ccccc12 | 5.17
CCOC(=O)c1cnc2c(OC)cccc2c1NCCCN(CC)CC | 6.68
COc1cc(CNc2ncc(-c3ccccc3)n2C)cc(OC)c1OC | 1.75
COc1ccc(cc1)/C=CC(=O)NCC(=O)O | 3.29
